# According to PubChem BioAssay AID571 (The Scripps Research Institute Molecular Screening Center, 2007):
# Hit rate of the full screen: of about 65,000 compounds, about 640 (0.98%) were called active. The list comes from a sample in which actives are over-represented; it also holds similar structures and randomly drawn compounds. Unmarked numbers belong to inactive results.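 How the source made its calls: active means inhibition above a set limit, the mean inhibition across every tested compound plus 3 SD (cut at about 29% in these data); inactive means the rest.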
# Molecular target: 5-hydroxytryptamine receptor 1E (Homo sapiens) (UniProt P28566)
# Sequence (P28566 whole entry, looked up): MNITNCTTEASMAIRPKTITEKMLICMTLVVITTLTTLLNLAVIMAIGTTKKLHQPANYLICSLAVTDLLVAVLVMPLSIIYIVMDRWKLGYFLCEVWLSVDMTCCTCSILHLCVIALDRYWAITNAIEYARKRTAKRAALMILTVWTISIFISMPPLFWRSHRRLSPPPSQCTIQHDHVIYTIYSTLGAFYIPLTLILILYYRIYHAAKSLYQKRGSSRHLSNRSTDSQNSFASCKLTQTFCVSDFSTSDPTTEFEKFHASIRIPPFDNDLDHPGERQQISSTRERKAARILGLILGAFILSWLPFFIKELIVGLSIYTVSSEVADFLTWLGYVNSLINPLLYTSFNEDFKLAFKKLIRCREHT
# Experiment: 5-HT1E receptor antagonists, primary screen, cell-based, HTS (AID 571);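 further: signal is the 460 over 535 nm emission ratio of beta-lactamase substrate; 0% = agonist plus DMSO wells and 100% = wells without agonist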
# Details: CHO 5-HT1E Ga15 NFAT-bla reporter, FRET, antagonist; at 6 µM; active compounds read high
row,SMILES,inhibition
1,O=C(CN1C(=O)COc2ccccc21)Nc1ccc(F)cc1,6.81%
2,COCCNC(=O)C(C#N)c1nc2ccccc2nc1N1CCN(Cc2ccc3c(c2)OCO3)CC1 (configuration not stated),2.9%
3,c1ccc(-c2cn3cccnc3n2)cc1,-0.19%
4,Cc1nc2cc(-c3ccc(F)cc3)nn2c(N2CCOCC2)c1C,-1.31%
5,COC(=O)c1ccc(CSc2nc3ccccc3c(=O)n2-c2cccc(OC)c2)o1,39.7% (active)
6,Cc1cccc(Cn2c(SCCO)nc3c2c(=O)n(C)c(=O)n3C)c1,-1.41%
7,Cc1cn(C2C=CC(CO)O2)c(=O)[nH]c1=O (configuration not stated),-4.28%
8,FC(F)Oc1ccccc1C1CC(c2ccc(Br)s2)Nc2ncnn21 (configuration not stated),12%
9,CCOC(=O)c1sc(NC(=O)CSc2ncccn2)c(C#N)c1C,-1.65%
10,COC(=O)c1ccc(NC(=O)CN(c2ccc(C)cc2)S(=O)(=O)c2c(C)n[nH]c2C)cc1,3.08%
11,COCC(C)n1c(SCc2ccc(C(=O)OC)o2)nc2ccccc2c1=O (configuration not stated),24.9%
12,Cc1nnc(SCC(=O)NCc2cccs2)[nH]c1=O,2.95%
13,COc1ccc(CCNS(=O)(=O)c2ccc(C(=O)NCc3ccco3)cc2)cc1OC,-13.4%
14,COc1ccccc1-c1nc(C(F)(F)F)c(OC)o1,-6.75%
15,COc1ccc(C)c(Cn2c(-c3nonc3N)nc3ccccc32)c1,33.6% (active)
16,CCOc1cc(CN2CCN(C(=O)CC(C)C)CC2)ccc1OC,-2.34%
17,COc1cc(-c2nnc(Cn3cc(C(F)(F)F)ccc3=O)o2)cc(OC)c1OC,29% (active)
18,C=CCN(CC=C)C(=O)CN1C(=O)c2ccccc2C1=O,1.46%
19,CC12C(=O)N(n3cnnc3)C(=O)C1C1C=CC2C1 (configuration not stated),8.42%
20,COc1ccc(N=Cc2c(O)[nH]c3ccccc23)cc1OC,-3.2%
21,CCOC(=O)c1cnc(-n2nc(C)cc2C)nc1Nc1cccc(C(C)=O)c1,-0.9%
22,COc1cccc(NC(=O)Cn2cnc3sc(C)c(S(=O)(=O)N4CCN(C)CC4)c3c2=O)c1,-6.2%
23,CC[C@]1(O)CC2CN(CCc3c([nH]c4ccccc34)[C@@](C(=O)OC)(c3cc4c(cc3OC)N(C=O)[C@H]3[C@@](O)(C(=O)OC)[C@H](OC(C)=O)[C@]5(CC)C=CCN6CC[C@]43[C@@H]65)C2)C1 (some centres not stated),71.9% (active)
24,Cc1cc(NC(=O)c2cc(-c3cccs3)on2)nn1Cc1ccc(Cl)cc1,-7.29%
25,Cc1ccc(NC(=O)N2CCC(C(=O)NCc3ccc(F)cc3)CC2)cc1,-1.42%

row,SMILES,inhibition
1,Cc1ccc(-n2ncc3c2ncn2nc(-c4ccco4)nc32)c(C)c1,40% (active)
2,COc1ccc(NC(=O)c2c(SC)nsc2SC)cc1,3.42%
3,O=C(CSc1nnc(-c2ccncc2)n1C1CCCCC1)Nc1ccccc1,-9.37%
4,Oc1c(C(c2cccs2)N2CCN(c3ccc(F)cc3)CC2)sc2ncnn12 (configuration not stated),-14%
5,Cn1c(C(=O)NCCCN2CCN(c3cccc(Cl)c3)CC2)cc2c(=O)n(C)c3ccccc3c21,28.9% (active)
6,O=S(N1CCCCCC1)C12CC3CC(CC(C3)C1)C2 (configuration not stated),-12.6%
7,c1cnn(-c2cc(N3CCOCC3)ncn2)c1,-8.12%
8,Cc1ccc(S(=O)(=O)n2nc(OC(=O)C(C)(C)C)cc2N)cc1,-1.76%
9,COCCNC(=O)CN(C(=O)CCC(=O)Nc1cc(C)on1)c1ccc(C)cc1C,-0.23%
10,Cc1ccc2c(c1)N(CCCC(=O)NCc1cccnc1)C(=O)CO2,10.1%
11,CN1CCCC(OC(=O)COc2ccc(Br)cc2)C1 (configuration not stated),-15.4%
12,Cc1noc(C)c1S(=O)(=O)N1CCCC(C(=O)Nc2nccs2)C1 (configuration not stated),6.69%
13,Nc1nonc1-c1nc2ccccc2n1Cc1ccc(F)cc1,8.52%
14,Cc1noc(C)c1S(=O)(=O)NCCc1ccc(S(N)(=O)=O)cc1,-6.61%
15,Cc1cc(NCc2ccco2)n2c(nc3ccccc32)c1C#N,11.1%
16,C/C(=C\C(=O)c1cccnc1)Nc1ccc(C)c(C)c1,-0.61%
17,CCc1nc(Nc2ccc3nccnc3c2)c2oc3ccccc3c2n1,51.6% (active)
18,COC(=O)CNS(=O)(=O)c1ccc(Cc2ccc(S(=O)(=O)NCC(=O)OC)cc2)cc1,3.6%
19,O=C(Nc1cc(C(F)(F)F)ccc1Cl)c1cc(C2CC2)on1,-9.73%
20,CC(=O)NC(C)(C)C1CC=C(C)/C(=N\O)C1 (configuration not stated),6.93%
21,Cc1ccc(-n2ncc3c(=O)[nH]cnc32)c(C)c1,13%
22,CC1(C)CC(=O)C=C(NCCCNC2CCCCC2)C1,7.98%
23,CCOC(=O)c1c(C)oc2ccc(OCC(=O)N(CC)CC)cc12,-6.18%
24,CCOC(=O)N1CCC(NC(=O)Cc2cn(C)c3ccccc23)CC1,-14.8%
25,Cn1c(-c2ccco2)nc2cc3ccccc3cc21,1.87%

row,SMILES,inhibition
1,COC(=O)c1ccc(NC(=O)CSc2nnc(Cc3cccn3C)n2-c2ccc(F)cc2)cc1,-7.1%
2,CC1CCCC(C)N1CCCNC(=O)c1cc2c(=O)n(C)c3ccccc3c2n1C (configuration not stated),-8.37%
3,Cc1ccc(-c2c3c(=O)n(C)c(=O)n(C)c3cn2-c2ccccc2O)cc1,4.09%
4,COCCN1Cc2cccc(C(=O)Nc3ccccc3OC)c2C1=O,8.66%
5,CN=C1SC(C(=O)O)CC(=O)N1C (configuration not stated),1.76%
6,CN(C)c1nc(N)nc(CSc2nnnn2-c2cccc3ccccc23)n1,30.2% (active)
7,CCn1c(SCC(=O)c2ccc(Cl)s2)nnc1-c1cccs1,3.04%
8,CC(=O)NCCc1ccc(S(=O)(=O)N(C)C2CCS(=O)(=O)C2)cc1 (configuration not stated),-8.57%
9,CCOc1ccc(Nc2oc(Cc3ccccc3)nc2C#N)cc1,-1.52%
10,O=C(NCc1ccco1)c1cccn2c(=O)c3cc(Br)ccc3nc12,11.4%
11,CCC(=O)N(Cc1cc2cc(OC)ccc2[nH]c1=O)c1ccccc1C,15.6%
12,Cc1ccc(-c2noc(CSc3nnnn3-c3ccccc3)n2)cc1,4.04%
13,CCOc1ccc(NC(=O)Nc2cc(C)on2)cc1,-2.74%
14,CCCCCCC(=O)N(O)C1CC(=O)N(c2ccccc2)C1=O (configuration not stated),29% (active)
15,CCN(Cc1nc2ccccc2c(=O)[nH]1)Cc1cc(=O)oc2cc(C)c(C)cc12,-2.39%
16,CCN(CC(=O)NCc1cccs1)c1nnnn1-c1ccccc1,28.8% (active)
17,O=C(c1ccco1)N1CCN(CC(=O)N(C2CCCCC2)C2CCS(=O)(=O)C2)CC1 (configuration not stated),16.6%
18,CSc1nnc(CNC(=O)c2ccccc2)n1-c1ccc(F)cc1,4.06%
19,COc1ccccc1N(C(=O)Cn1nnc2ccccc21)C(C(=O)NCc1ccco1)c1ccc(C)o1 (configuration not stated),12.3%
20,CCSc1ncnc2c(C#N)c3n(c12)CCCCC3,47.6% (active)
21,CCOc1ccc(N2C(=O)CC(N(O)c3ccccc3)C2=O)cc1 (configuration not stated),-13.5%
22,O=C(O)C1CC=C(Cl)CC1C(=O)NCc1ccccc1 (configuration not stated),-3%
23,CC1(C)Cc2c(C#N)c(SCc3nc4ccccc4[nH]3)nc(N3CCOCC3)c2CO1,28.9% (active)
24,CC(C)(C)c1cc(C(=O)NCc2cccnc2)ccn1,-1.08%
25,CCN1CCN(C(=O)c2ccccc2N(C)S(=O)(=O)c2ccc(C)cc2)CC1,-11.1%

row,SMILES,inhibition
1,COc1ccc(S(=O)(=O)N(C)CC(=O)Nc2ccc3c(c2)OCCO3)cc1OC,10.4%
2,CCC1(C)Cc2c(sc3nc4n(c(=O)c23)CCCS4)CO1 (configuration not stated),7.47%
3,O=C1c2ccccc2-c2ncnc3c(N4CCOCC4)cc(N4CCOCC4)c1c23,38.7% (active)
4,CCOC(=O)C1CCCN(C(=O)c2cncc(Br)c2)C1 (configuration not stated),3.85%
5,CC(=O)C1C(c2ccc(Cl)cc2)NC(=O)NC1(O)C(F)(F)F (configuration not stated),6.15%
6,Cc1nc2sc(C(c3ccco3)N3CCC4(CC3)OCCO4)c(O)n2n1 (configuration not stated),-11.1%
7,O=C(c1cnn2ccccc12)N1CCc2ccccc21,-4.32%
8,Nc1ccc(-c2nnc(-c3ccc(-c4ccccc4)cc3)o2)cc1,-0.45%
9,CCOCCN(C=O)c1cccc(OC)c1,-9.77%
10,CC(C)(C)C(=O)CCN1C(=O)C2(OCCO2)c2ccccc21,-0.27%
11,CCSc1nc(C)nc2c1oc1ccccc12,10.3%
12,COc1ccc(C)cc1S(=O)(=O)NC1CCCCC1,-3.9%
13,COc1ccc(Nc2oc(-c3ccccc3Cl)nc2C#N)cc1,75% (active)
14,COC(=O)Nc1nc2ccc(Sc3ccccc3)cc2[nH]1,65.7% (active)
15,COc1ccc(-c2ccc(Nc3ccc(S(=O)(=O)N4CCCC4)cc3)nn2)cc1OC,20.8%
16,CC[C@]1(O)C[C@@H]2CN(CCc3c([nH]c4ccccc34)[C@@](C(=O)OC)(c3cc4c(cc3OC)N(C)[C@H]3[C@@](O)(C(=O)OC)[C@H](OC(C)=O)[C@]5(CC)C=CCN6CC[C@]43[C@@H]65)C2)C1,73.5% (active)
17,CCCCC(=O)Nc1ccc2c(c1)OCCO2,-10.5%
18,COc1ccccc1N1CCN(C(=O)CN(Cc2ccc(Cl)cc2)S(C)(=O)=O)CC1,-2.25%
19,Cc1cc(C)cc(OCc2nnc(SCC(=O)OC3CCCCC3)o2)c1,1.45%
20,COC(=O)c1ccc(NCC(=O)c2ccccc2)cc1,-2.89%
21,NC(=O)CSc1oc(-c2cccs2)nc1S(=O)(=O)c1ccccc1,1.39%
22,COC(=O)Cc1nc2ccccc2[nH]1,-1.34%
